Rows were chosen to be rich in hits. Some 7.5% of all compounds tested hit in one or more screens of this group.
Rab9 prom act = Rab9 promoter activation; 2.8% of 320,000 active; Potency, µM (series often up to 9.22 µM), for inactives: at the highest dose activation, negative = inhibition, actives largely listed as activators; AID 485297; Huh7 Rab9 promoter-luciferase reporter, luminescence, 24 h; further: % of control where 0% means no effect; nearly all actives have a fitted effect of over 60% in size
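Steps: seed 1500 Huh7 Rab9-luc cells per well, rest 2 h at 37 °C; add compound in DMSO; incubate 24 h; add luciferase reagent, 10 min ambient; read luminescence.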
ELG1 genotox = genotoxicity induction in ELG1-luciferase HEK293T cells | Potency, µM (top dose mostly 46 µM), for inactives: at the highest dose activity change, positive = activation, hits mostly activators | 1.3% of 330,000 active | HEK293T ELG1-luciferase reporter, luminescence, 16 h; further: % of control where 0% means no effect; nearly all actives have a fitted effect of over 60% in size
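Genotoxic stress is detected as increased luminescence from luciferase-tagged ELG1 in HEK293T cells, measured with ONE-Glo after a 16 hr treatment at 37 °C.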
FLuc modulator = firefly luciferase modulation, counter-screen for miR-21 project. AID 588342. Potency, µM (top dose mostly 57.5 µM), for the others: at the top dose activity change, negative = inhibition, actives largely listed as inhibitors. 6.9% of 360,000 active. P08659. purified FLuc, Km substrates, luminescence inhibition;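 further: plate controls were vehicle for no effect and reference inhibitor for full effect; nearly all actives have a fitted effect of over 55% in size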
Target sequence (P08659 whole entry, looked up): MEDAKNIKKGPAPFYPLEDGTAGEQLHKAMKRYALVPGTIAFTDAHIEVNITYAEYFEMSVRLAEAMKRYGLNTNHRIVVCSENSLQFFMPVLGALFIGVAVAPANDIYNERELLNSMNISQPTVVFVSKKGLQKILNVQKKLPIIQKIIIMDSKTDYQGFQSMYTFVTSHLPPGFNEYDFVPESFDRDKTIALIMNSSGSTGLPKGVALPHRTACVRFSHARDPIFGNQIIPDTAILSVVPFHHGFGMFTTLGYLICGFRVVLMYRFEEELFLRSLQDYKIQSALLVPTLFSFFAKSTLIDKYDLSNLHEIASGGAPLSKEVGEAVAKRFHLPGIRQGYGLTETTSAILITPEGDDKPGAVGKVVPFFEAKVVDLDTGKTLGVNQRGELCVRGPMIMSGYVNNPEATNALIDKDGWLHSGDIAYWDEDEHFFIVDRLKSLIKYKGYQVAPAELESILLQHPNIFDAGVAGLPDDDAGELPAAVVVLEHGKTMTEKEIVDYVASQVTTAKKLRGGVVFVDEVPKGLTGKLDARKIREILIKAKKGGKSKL
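Biochemical qHTS of compounds, final roughly 60 µM downward over six points, against 10 nM purified firefly luciferase using Km concentrations of substrates (10 uM D-luciferin, 10 uM ATP) in Tris acetate pH 7.5 buffer; luminescence output.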
SMN2 splice up = increases expression of the SMN2 splice variant | HEK293 SMN2-luciferase splicing reporter, luminescence, 30-36 h | Potency, µM (highest dose often 46.1 µM), inactives show at the top dose activity change, positive = activation, most hits filed as activators | 2.8% of 210,000 active | AID 1458; further: % of control where 0% means no effect; nearly all actives have a fitted effect of over 55% in size
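HEK293 cells carry an SMN2 minigene-luciferase reporter in which exon 7 inclusion puts luciferase in frame. Cells were seeded at 2000 cells/well, attached for 10-12 hours, then exposed to compounds for 30-36 hours at 37C before ONE-Glo luminescence.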
NPC1 prom act = NPC1 promoter activation; 2.4% of 320,000 active; Huh7 NPC1 promoter luciferase reporter, 24 h; Potency, µM (highest dose often 9.22 µM), for inactives: top-dose activation, usual class: activators; AID 485313; further: % of control where 0% means no effect; nearly all actives have a fitted effect of over 60% in size
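Cells: Huh7 expressing luciferase under the NPC1 promoter, 1500/well. Seeded 2 h, compound added, incubated 24 h at 37 °C. Luciferase reagent, 10 min ambient, then luminescence.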
The depositor's hits bear a star; ? = inconclusive; . = no result given; [ ] = dose if it differs, or a comment. The call rests on the fitted dose curve; in most records, active means well fitted curve in the direction sought with a large enough effect; inconclusive means small, poorly fitted or top-dose-only effect, or another doubt; inactive means no such curve, though single readings can be large; an effect the other way counts as inactive or inconclusive. Potency means the concentration at half of the fitted maximal effect.

SMILES | Rab9 prom act | ELG1 genotox | FLuc modulator | SMN2 splice up | NPC1 prom act
O=C(CSc1ncn[nH]1)Nc1ccccc1-c1ccccc1 | 0% | 0% | -4% | -5% | -7%
COc1ccccc1N=c1oc2cc(O)ccc2cc1C(N)=O | 2% | 0% | 13µM* | -5% | 6%
CCC1(C)C(Nc2c(C)cccc2C)=NC(=S)N1c1ccc(NC(C)=O)cc1 (stereo not given) | 4% | 4% | 6% | . | -2%
O=C(O)c1ccc(-n2cccc2/C=N\NC(=O)c2cc3cc(Br)ccc3o2)cc1 | -2% | -2% | 15µM* | . | -4%
CSC(=CC(=O)c1ccccc1)SC | 0% | 6% | ? | -15% | 12%
Cc1nc(NC(=O)CN2CC(C)OC(C)C2)sc1C(=O)N(C)C (stereo not given) | -5% | 2% | -1% | . | -3%
Cc1ccc(Nc2nnc(SCC(=O)c3ccc(O)cc3O)s2)cc1 | -1% | 2% | 11µM* | . | -2%
Clc1ccc(OCCCCSc2ncccn2)cc1 | 7% | -2% | ? | -17% | -3%
Cc1cc([N+](=O)[O-])ccc1NC(=O)c1csc(C)c1C | 2µM* | 4.1µM* | 3.8µM* | . | 1.4µM*
N/C(Cc1cccc2ccccc12)=N\OC(=O)c1cccs1 | 8% | -1% | -4% | -1% | -1%
Cc1nc(NC(=O)c2ccccc2)sc1-c1csc(NCc2ccco2)n1 | -1% | -1% | 13µM* | -11% | 2%
O=C(Nc1cccc(Cl)c1)c1cccc(N2C(=O)C3CC=CCC3C2=O)c1 (stereo not given) | -3% | -21% | -19% | . | 0%
Cn1c(=O)n(C)c2cc(N3CCOCC3)c(NS(=O)(=O)c3cccc(C#N)c3)cc21 | . | . | -12% | . | .
CC(=O)NC(=S)Nc1sc2c(c1C(N)=O)CCC(C)C2 (stereo not given) | 1.6µM* | ? | 9.5µM* | . | 2.8µM*
COc1cccc(C(=O)Nc2ccc3c(c2)C(=O)c2ccccc2C3=O)c1 | ? | ? | ? | -15%[1.84 µM] | 3.2µM*
O=C(Nc1ccc(S(=O)(=O)N2CCOCC2)cc1)c1ccc([N+](=O)[O-])o1 | -42% | -1% | -3% | . | -1%
O=C(N/N=C/c1ccccc1[N+](=O)[O-])c1cccs1 | 2.5µM* | ? | 6.7µM* | . | ?
Cc1ccc2oc(-c3ccc(Cl)c(NC(=O)c4ccc(OC(C)C)cc4)c3)nc2c1 | . | . | ? | 0% | .
CCCN(CCC)S(=O)(=O)c1ccc(C(=O)N2CCn3c4c(c5cc(C)ccc53)CCCC42)cc1 (stereo not given) | . | . | ? | -1% | .
CCOC(=O)c1cccc(NC(=O)c2cnccn2)c1 | ? | ? | -16% | ? | 2.8µM*
Cc1ccc(/C=C(\NC(=O)c2ccccc2)C(=O)N2CCCCC2)cc1 | -3% | -4% | 2% | . | -5%
O=C(/C=C/c1ccc(S(=O)(=O)N2CCOCC2)cc1)NC(=S)Nc1ccc(Cl)cc1Cl | -2% | 12% | 1% | -17% | 0%
CC(C)n1nnc(-c2ccc(OCc3ccccc3F)cc2)n1 | 1.6µM* | ? | 6µM* | . | 2.8µM*
COc1nc(-c2ccccc2)ccc1-c1noc(-c2cccnc2)n1 | ? | -4% | ? | . | 27%
COc1ccc(S(=O)(=O)Nc2cccc(-c3ccc(N4CCOCC4)nn3)c2)cc1F | . | . | 6.7µM* | . | .
SMILES | Rab9 prom act | ELG1 genotox | FLuc modulator | SMN2 splice up | NPC1 prom act
Clc1ccc(-c2cn3ncsc3n2)cc1 | . | . | 12µM* | -1% | .
Cc1c(NC(=O)c2cccs2)cccc1-c1nc2cc(Cl)ccc2o1 | . | . | 5.4µM* | . | .
CCCC1(CCC)NC(=O)N(CC(=O)Nc2ccc3c(c2)OCCO3)C1=O | . | 1% | . | . | .
CCN(CC)S(=O)(=O)c1ccc(C)c(NC(=O)COC(=O)CNC(=O)c2ccc(C(C)(C)C)cc2)c1 | 0% | 1% | 0.54µM* | 17% | -1%
O=C(Nc1nc2ccc(S(=O)(=O)N3CCCCC3)cc2s1)c1cccnc1 | -4% | -1% | ? | -7% | 4%
COc1ccc2c([N+](=O)[O-])c(Cl)[nH]c2c1 | 3% | 5% | -2% | 23% | 0%
N#C/C(=C\c1ccc(N2CCOCC2)o1)C(=O)NCCc1ccccc1 | 17% | 0% | 27µM* | 16% | -1%
Cc1ccc(CN(C(=O)c2ccccc2)c2ccccn2)o1 | . | . | -11% | . | .
O=C(CSc1nc(=O)n(Cc2ccco2)c2c1CCC2)NCc1ccccc1 | . | . | -10% | . | .
O=C(/C=C/c1ccc(-c2ccccc2[N+](=O)[O-])o1)c1ccccc1 | 3% | 13% | 24µM* | -20% | 16%
O=C(CSc1ncccn1)NC(=O)Nc1ccc2c(c1)OCCO2 | 16% | 10% | 24µM* | 8% | 2%
COc1ccccc1C(=O)NCCC(=O)N1CCN(C(C)=O)CC1 | -7% | 3% | 2% | . | 0%
Cn1cc(-c2cc3n(n2)CCC(=O)N3CCCC(=O)NCc2ccccc2Cl)c2ccccc21 | . | . | -3% | . | .
O=C(NC(=S)Nc1ccc(N2CCOCC2)cc1)c1cccc(Cl)c1 | 2% | -2% | -10% | -8% | 1%
CCC(C)C(NC(=O)c1ccccc1NC(=O)c1ccccc1)C(=O)O (stereo not given) | 0% | -2% | 3% | . | -2%
COc1ccc(Cn2c(C)ccc2C)cc1 | -2% | 9% | 0% | 6% | 0%
C/C(=N\NC(=O)c1cccc(Cl)c1)c1cccc(NC(=O)c2ccco2)c1 | 0% | -3% | 19µM* | 8% | -4%
c1ccc(CCNc2ncnc3ccccc23)cc1 | -23% | 2% | 12µM* | . | -19%
CSCC[C@H](NC(=O)c1ccc(OCC2CCCO2)cc1)c1nc2ccccc2[nH]1 (stereo not given in full) | . | -1% | . | . | .
COc1ccc(Cl)cc1N1Cc2ccccc2C1 | -4% | -4% | 3% | 20% | 2%
COc1ccc(CCC(=O)Nc2ccc(Br)cn2)cc1 | -1% | -1% | -1% | -4% | 0%
CC(=O)c1ccc(NC(=O)C2CCC(CNS(=O)(=O)c3cccs3)CC2)cc1 (stereo not given) | . | . | -5% | 11% | .
Cc1ccc(S(=O)(=O)N2CCOCC2)cc1C(=O)OCC(=O)NC1CC1 | 2% | -3% | 6% | . | -1%
CC(=O)Oc1cccc(-c2nc3ccccc3c(=O)o2)c1 | 0% | 1% | 19µM* | . | -1%
COc1ccc(Cl)cc1NC(=S)NNC(=O)c1cccs1 | -10% | -4% | 27µM* | . | -2%
SMILES | Rab9 prom act | ELG1 genotox | FLuc modulator | SMN2 splice up | NPC1 prom act
Cc1ccc2nsnc2c1S(=O)(=O)N(Cc1ccco1)Cc1cc2cccc(C)c2[nH]c1=O | 1% | -6% | 5% | -6% | -3%
Cc1cc(C)cc(NC(=O)N2CCc3ccccc3C2)c1 | ? | ? | 19µM* | . | ?
C[C@@H](NC(=O)C1(N)CCCC1)C(=O)O | . | . | . | -13%[9.22 µM] | .
Cc1nn2c(-c3cccnc3)ccnc2c1-c1ccccc1 | 29% | 4% | 11µM* | 17% | 22%
Cc1ccc2nc(-c3ccc(SCC(=O)Nc4nc(C)cs4)nc3)[nH]c2c1 | 2.8µM* | ? | 0.54µM* | 6.3µM* | 3.5µM*
CC1CCN(c2ccc(NC(=O)c3ccc(Br)o3)cc2)CC1 | 1µM* | 1.5µM* | 1.9µM* | . | 1µM*
